These results are taken from PubChem BioAssay AID1490 (National Center for Advancing Translational Sciences (NCATS), 2009).

Molecules are shown by their SMILES. The campaign covered roughly 310,000 compounds. About 11,000 (3.5%) were called active. Inconclusive results (about 4%) are left out. The sample holds actives, similar compounds and a random draw of the others, so the mix is not that of the screen. A number with no mark means an inactive call. The call rests on the fitted dose curve; in most records, active means well fitted inhibition curve with a large enough effect; inconclusive means small, poorly fitted or top-dose-only effect, or another doubt; inactive means no such curve, though single readings can be large or run the other way.
Potency means the concentration at half of the fitted maximal effect.

This test has as its target 4'-phosphopantetheinyl transferase ffp (Bacillus subtilis) (UniProt Q9F4F7). The test is described as follows: qHTS Assay for Inhibitors of Bacillus subtilis Sfp phosphopantetheinyl transferase (PPTase).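 Further: the enzyme is Sfp with the accession as filed and its product quenches rhodamine fluorescence.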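 On largest response in the series, negative = inhibition: 0% = enzyme reaction without inhibitor and -100% = no enzyme wells.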 Particulars: Biochemical Sfp PPTase activity. In outline:
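Sfp 15 nM + cpd, 15 min RT; start w/ rhodamine-CoA 5 uM, BHQ-2-YbbR 12.5 uM (final); 50 mM Hepes pH 7.6, 10 mM MgCl2, 0.01% NP-40, 0.01% BSA; read 525/598 nm at 0 and 30 min.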
A general note: In qHTS, concentration-response curves come from the screen itself.
Turning to `CN(CCO)S(=O)(=O)c1ccc2c(c1)C(=O)c1cc(S(=O)(=O)N(C)CCO)ccc1-2`, the largest response in the series, negative = inhibition was 0.575%. Same read-out and setting: as for `C/C(=N\NC(=O)c1cc(-c2ccc(O)cc2)nc2ccccc12)c1cccnc1`, the figure is 0.726%; as for `Nc1ccccc1SCc1cc([N+](=O)[O-])cc2c1OCOC2`, -29.9%. As to `CCOC(=O)c1sc(NC(=O)CSc2nc(C)cc(C(F)(F)F)n2)c(C#N)c1C`, the Potency is 20 µM (active). Same read-out and setting: as for `CCOc1ccc2nc(C(=O)N3CCCC(C)C3)sc2c1` (stereo unspecified), the figure is 25.1 µM (active).

`O=C(CN1CCN(S(=O)(=O)/C=C/c2ccccc2)CC1)NC(=O)NCc1ccco1`: the largest response in the series, negative = inhibition was -18.1%. The same measure, in the same setting: as for `COC(=O)C1(C)C=CC2(CCCCC2)N1C(C)=O` (stereo unspecified), the figure is -0.895%. Same read-out and setting: as for `Cc1ccc(C)c(OCCC(=O)OCC(=O)N2CCN(c3ccccc3)CC2)c1`, the figure is -6.17%. For the compound `O=C1/C(=C\c2ccsc2)NC(=S)N1c1ccccc1`, the largest response in the series, negative = inhibition was 4.5%. In the case of `COc1ccccc1NC(=O)CSc1nnc(-c2ccoc2C)n1CCc1ccccc1`, the largest response in the series, negative = inhibition was -0.913%. For `COc1ccc(CNC(=O)C2CCN(C(=O)c3ccccc3)CC2)cc1`, the largest response in the series, negative = inhibition was 8.47%. Still for that read-out and setting: as for `Cc1cc(C)c(OCC(=O)N/N=C/c2ccco2)c(C)c1`, the figure is 2.54%; as for `Cc1ccc(N2C(=O)C3CC3C2=O)cc1` (stereo unspecified), 15.7%. Turning to `O=C(O)CCCn1cc(NC(=O)COc2cccc(Cl)c2)cn1`, the largest response in the series, negative = inhibition was 12.9%.

In the case of `CC(=O)NCC(=O)N1CCC(n2nccc2NC(=O)CCCc2ccccc2)CC1`, the largest response in the series, negative = inhibition is 13.4%. In the case of `O=C(CSc1nnc(-c2ccco2)n1CC1CCCO1)c1ccccc1` (stereo unspecified), the Potency is 50.1 µM (active). Take `CC(C)CCN1NC2(CCC(C)CC2)NC1=S` (stereo unspecified): the Potency was 79.4 µM (active).

Regarding `CC(C)C(=O)Nc1nnc(SCC(=O)N2C(C)CCCC2C)s1` (stereo unspecified), the largest response in the series, negative = inhibition was -17.7%.

With `CCOc1ccc(S(=O)(=O)Nc2ccc(OC)nc2)cc1`, the largest response in the series, negative = inhibition was 11.7%.

For `O=C(CN(C(=O)CNC(=O)c1cccs1)c1cccc(F)c1)NC1CCCCC1`, the largest response in the series, negative = inhibition was 6.32%. On the same count and under the same terms, as for `CC1C(=O)Nc2ccccc2N1C(=O)c1ccc(F)cc1F` (stereo unspecified), the figure is 9.39%; as for `Cc1nnc(NCCO)c2ccccc12`, 13.5%; as for `CC(=O)N1CCN(C(=O)C2(NC(=O)Nc3ccc(C)cc3)CCCCC2)CC1`, 14.1%. The same measure, in the same setting: as for `CC[C@H](C)[C@H](NC(=O)[C@H](Cc1ccc(O)cc1)NC(=O)[C@@H](NC(=O)[C@H](CCCN=C(N)N)NC(=O)[C@@H](N)CC(=O)O)C(C)C)C(=O)N[C@@H](Cc1cnc[nH]1)C(=O)N1CCC[C@H]1C(=O)N[C@@H](Cc1ccccc1)C(=O)O`, the figure is -1.37%; as for `Cc1c(CC(=O)NCC(=O)NCC(=O)O)c(=O)oc2cc3oc4c(c3cc12)CCCC4`, -20.1%; as for `CCOC(=O)c1cccc(NS(=O)(=O)c2c(C(=O)N3CCCCCC3)c(C)n(C)c2C)c1`, 2.36%. As to `COC(=O)c1c(C)[nH]c(C)c1-c1ccc([N+](=O)[O-])cc1`, the largest response in the series, negative = inhibition was 9.93%. On the same count and under the same terms, as for `CSc1ccccc1NC(=O)c1cc(Cl)sc1Cl`, the figure is 9.55%; as for `CCc1ccccc1NC(=O)c1ccc2c(c1)CCN2S(C)(=O)=O`, 10.6%. In the case of `Cc1ccccc1NC(=O)CCOc1ccccc1`, the largest response in the series, negative = inhibition was 2%. As to `CCOC(=O)c1ccc(NC(=O)Cc2cccs2)cc1`, the largest response in the series, negative = inhibition was 0.409%. Same read-out and setting: as for `Cc1ccc(OCc2n[nH]c(=S)n2-c2ccccc2)cc1`, the figure is 5.12%; as for `Nc1nc(NCc2ccccc2)n(-c2ccccc2)n1`, 16.4%. With `O=C(O)c1ccccc1C(=O)Nc1nc(-c2ccccc2)cs1`, the largest response in the series, negative = inhibition is 6.83%. Regarding `CC(=O)c1cccc(OCc2cc(C(=O)NC(C)Cc3cccnc3)no2)c1` (stereo unspecified), the largest response in the series, negative = inhibition is 16.6%. Still for that read-out and setting: as for `COc1cc2c(cc1OC)[C@@H](Cc1cc(OC)c(OC)c(OC)c1)[N+](C)(CCCOC(=O)CC/C=C/CCC(=O)OCCC[N+]1(C)CCc3cc(OC)c(OC)cc3[C@H]1Cc1cc(OC)c(OC)c(OC)c1)CC2` (stereo partly specified), the figure is -3.12%.

With `Cc1nc([N+](=O)[O-])nn1C12CC3CC(CC(Br)(C3)C1)C2`, the Potency is 15.8 µM (active).

In the case of `COc1ccc(C)cc1NC(=S)N1CCOCC1`, the largest response in the series, negative = inhibition is 3.26%. On the same count and under the same terms, as for `CCCn1nnnc1NCc1ccc(OC)cc1`, the figure is 10.3%. Regarding `CCN1CCN(CCNC(=O)c2ccc(/C=C3/Sc4ccccc4N(Cc4cccc(C)c4)C3=O)cc2)CC1`, the Potency was 39.8 µM (active).

Take `COc1ccccc1N1CCN(S(=O)(=O)c2ccc3c(c2)NC(=O)CS3)CC1`: the largest response in the series, negative = inhibition is 7.23%. As to `COC(=O)C(CC(=O)Nc1cc(C)ccc1C)Nc1ccccc1OC` (stereo unspecified), the largest response in the series, negative = inhibition was 28.6%. On to `O=Cc1c(Nc2ccccc2Cl)nc2ccccn2c1=O`, for which the Potency is 31.6 µM (active). As for `CC(C)(Oc1ccc(C2CC2(Cl)Cl)cc1)C(=O)O` (stereo unspecified), the largest response in the series, negative = inhibition is 18%.

Consider `COC(=O)c1cc(S(=O)(=O)N2CCN(c3cc(C)ccc3C)CC2)c[nH]1`, for which the largest response in the series, negative = inhibition was 24.2%.

With `O=C(CCCN1C(=O)/C(=C/c2ccco2)SC1=S)Nc1ccccc1`, the Potency was 31.6 µM (active). For `O=c1cc(CO)oc(C(Nc2cccc([N+](=O)[O-])c2)c2ccccn2)c1O` (stereo unspecified), the Potency was 20 µM (active).

As for `O=C(CSc1ncn[nH]1)Nc1nsc(-c2ccccc2)n1`, the largest response in the series, negative = inhibition was 9.26%. As for `O=C(COC(=O)C12CC3CC(CC(C3)C1)C2)NCc1ccco1`, the largest response in the series, negative = inhibition was -10.5%.

For the compound `Oc1c(C(c2ccccn2)N2CCOCC2)ccc2cccnc12` (stereo unspecified), the Potency is 35.5 µM (active). As for `CCOC(=O)C1=C(C)NC(=O)N(C(C)=O)C1c1ccc(Cl)cc1` (stereo unspecified), the largest response in the series, negative = inhibition is 19%.

On to `Cc1ccc(-c2ccnc3[nH]n(-c4ccccc4)c(=O)c23)cc1`, for which the largest response in the series, negative = inhibition was 9.66%.

As for `CCOC(=O)C1=NO[C@@]2(C=C(Br)C(=O)[C@H]3O[C@H]32)C1`, the Potency is 31.6 µM (active). Consider `S=c1[nH]c2ccccc2c2ccccc12`, for which the Potency was 50.1 µM (active). For the compound `CCOC(=O)CSc1nc2sc3c(c2c(=O)[nH]1)CC(C)(C)OC3`, the largest response in the series, negative = inhibition is -10.3%. Same read-out and setting: as for `COc1ccc(N2C(=O)CC(N3CCC(C(N)=O)CC3)C2=O)cc1` (stereo unspecified), the figure is -13.3%. Same read-out and setting: as for `Cc1cccc(NC(=O)C(C)SCc2ccccc2)c1` (stereo unspecified), the figure is 3.73%. With `CCS(=O)(=O)c1cc([N+](=O)[O-])c(Sc2ccccc2N)s1`, the Potency is 3.98 µM (active). On to `Cc1cc([N+](=O)[O-])ccc1NC(=O)c1ccc(NC(=O)C(C)C)cc1`, for which the largest response in the series, negative = inhibition was 6.44%. For `CCOC(=O)CNc1nc(Cl)nc(Nc2ccc(OC)cc2OC)n1`, the largest response in the series, negative = inhibition is 11.3%. Regarding `O=c1c2cc(Br)ccc2nc(-c2cccc(Cl)c2)n1O`, the largest response in the series, negative = inhibition was 10.6%. Same read-out and setting: as for `O=S(=O)(Cc1nnnn1-c1ccc(Br)cc1)c1ccc(F)cc1`, the figure is 6.04%. Still for that read-out and setting: as for `COc1cccc(CNC(=O)C2CCCN(c3ncnc4c3nc3n4CCCCC3)C2)c1` (stereo unspecified), the figure is 3.29%; as for `O=C(/C=C/c1ccc(Cl)cc1)NCCCn1ccnc1`, -28%; as for `COc1ccccc1NC(=O)c1ccc2nc(N3C(=O)CCC3=O)sc2c1`, 10.7%. Same read-out and setting: as for `COc1ccccc1-n1cn[nH]c1=S`, the figure is -24.2%. Turning to `CCOc1ccc(S(=O)(=O)NCCSc2ccccc2)cc1`, the largest response in the series, negative = inhibition is 6.97%. Same read-out and setting: as for `NS(=O)(=O)c1ccc(NC(=S)NC(=O)c2cccc(Br)c2)cc1`, the figure is -13.6%. In the case of `COc1cccc(C(=O)NNS(=O)(=O)c2ccc(F)cc2)c1`, the largest response in the series, negative = inhibition is -4.08%.

For `CC(=O)N1CCCc2cc(S(=O)(=O)N3CCCC(C(=O)N4CCN(c5cccc(Cl)c5)CC4)C3)ccc21` (stereo unspecified), the largest response in the series, negative = inhibition was -7.31%.

Regarding `CCOc1ccc(CCNC(=O)Nc2ccccc2)cc1OCC`, the largest response in the series, negative = inhibition was 11.9%. As for `O=C(Nc1ccccc1)O/N=C1\CCCCC1c1ccc([N+](=O)[O-])cc1[N+](=O)[O-]` (stereo unspecified), the largest response in the series, negative = inhibition was -6.23%. Still for that read-out and setting: as for `N#Cc1cccc(-c2ccc3ncnc(NCc4cccs4)c3c2)c1`, the figure is -14.8%. Regarding `COc1cc(NS(=O)(=O)c2ccc(NC(=S)NC(=O)c3ccc(Br)cc3)cc2)ncn1`, the largest response in the series, negative = inhibition is 1.72%. Take `S=C(NCc1ccco1)Nc1ccc2c(c1)OCCO2`: the Potency was 28.2 µM (active). For `COC(=O)C1=C(C)N(C)C(=O)NC1c1ccc([N+](=O)[O-])o1` (stereo unspecified), the largest response in the series, negative = inhibition is 23.4%. As to `COc1ccc(S(=O)(=O)NCC(=O)NCc2cc(=O)n(C)c(=O)n2C)cc1F`, the largest response in the series, negative = inhibition is 14.7%.

For `CCOc1ccccc1NC(=O)Cn1ncc2ccc([N+](=O)[O-])cc21`, the largest response in the series, negative = inhibition is -5.95%. `COc1cccc(CN2CCN(Cc3ccc4cccc(F)c4n3)CC2CCO)c1` (stereo unspecified): the largest response in the series, negative = inhibition was 13.8%.

Take `Cc1sc2nc(SCCO)n(-c3ccccc3)c(=O)c2c1C`: the largest response in the series, negative = inhibition is 27.7%. As for `COC(=O)c1ccc(COC(=O)c2cnc(Cl)c(Cl)c2)cc1`, the largest response in the series, negative = inhibition was -10.6%. Still for that read-out and setting: as for `COc1ccc(CCNC(=O)CCc2cn(C)c3ccccc23)c(OC)c1`, the figure is 10.4%; as for `O=C(CCCC(=O)N1CCN(c2cccc(Cl)c2)CC1)c1ccccc1`, -3.1%.

As to `O=C(CC(n1cncn1)C(Cl)(Cl)Cl)c1ccc([N+](=O)[O-])cc1` (stereo unspecified), the Potency was 44.7 µM (active). As for `O=C(c1ccc[nH]c1=S)N1CCN(S(=O)(=O)c2ccc(Br)cc2Cl)CC1`, the Potency is 79.4 µM (active).

Consider `N=c1c2c3c(sc2ncn1N)CCCC3`, for which the largest response in the series, negative = inhibition is 13.2%. In the case of `Cc1nc2cc(C(F)(F)F)ccc2n1CCNc1nc(-c2cc(Cl)c(N)c(Cl)c2)cs1`, the largest response in the series, negative = inhibition is 9.07%. Regarding `O=C(CN1C(=O)COc2ccccc21)NCCN1CCc2ccccc2C1`, the largest response in the series, negative = inhibition is 7.58%. For `COc1cccc(/C(C)=N/Nc2ncc(Cl)cc2Cl)c1`, the Potency was 56.2 µM (active).

For `N#Cc1c(-c2ccccc2)cc(-c2ccccc2)nc1SCC(=O)O`, the Potency was 35.5 µM (active). Consider `CCC(=O)N(Cc1cc2cc(OC)ccc2[nH]c1=O)c1ccccc1C`, for which the largest response in the series, negative = inhibition is 6.41%.
